Experimental data: PubChem BioAssay (NCATS)
Inconclusive results are not listed. Calls of active or inactive are those of the source. Unless noted, calls follow the shape of the dose curve; as a rule, active = well fitted curve in the direction sought with a large enough effect; inconclusive = small, poorly fitted or top-dose-only effect, or another doubt; inactive = no such curve, though single readings can be large; an effect the other way counts as inactive or inconclusive.

How the values were obtained:
[1] = Cell Viability - Jurkat (AID 426;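 active = dose-dependent loss of cell ATP signal giving a full or clear fitted curve, ranked by lower potency value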; also: potency is read from the fitted curve at half-maximal effect); conditions: qHTS
Method in brief: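 Cytotoxicity taken as drop in cellular ATP (CellTiter-Glo luminescence, 20 min room temperature) after 40 hr, 37C treatment of 5000 Jurkat Clone E6-1 cells per well; concentration-response fitted with Hill equation for AC50.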

[2] = Cell Viability - Hek293 (AID 427;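 active = compounds whose dose-response curve shows a full or clear partial loss of cell viability, called from curve shape rather than a numeric limit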;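 also: potency is read from the fitted curve at half-maximal effect; cells exposed to compound for 40 hours at 37 °C before reading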); conditions: qHTS
Method in brief: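 HEK293 cells in complete medium were exposed to compound for 40 hr at 37 °C, then cellular ATP was read by CellTiter-Glo luminescence. Data were normalized to DMSO (basal) and 100 uM tamoxifen (100% inhibition), and AC50 came from Hill fits.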

[3] = Cell Viability - HepG2 (AID 433; calls by dose curve;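 also: potency is read from the fitted curve at half-maximal effect; potency for ATP loss meaning cytotoxicity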); conditions: qHTS
Method in brief: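 ATP luminescence (CellTiter-Glo) after 40 h compound exposure, 37 °C, HepG2, 1500 cells/well, complete medium. Normalized: DMSO = basal, 100 uM tamoxifen = 100% inhibition. AC50 via standard Hill equation.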

[4] = Cell Viability - MRC5 (AID 434; calls by dose curve;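 also: potency is read from the fitted curve at half-maximal effect; potency reflects cytotoxicity seen as loss of intracellular ATP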); conditions: MRC5 lung fibroblast viability, qHTS
Method in brief: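 Decrease in intracellular ATP, quantified by luciferase light output, reflects compound toxicity toward MRC5 cells exposed for 40 hr in complete culture medium. Concentration-response curves, scaled between DMSO and 100 uM tamoxifen, gave AC50 values.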

[5] = Cell Viability - SK-N-SH (AID 435; calls by dose curve; also: potency is read from the fitted curve at half-maximal effect); conditions: SK-N-SH neuroblastoma cell viability qHTS
Method in brief: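 CellTiter-Glo ATP luminescence, 20 min RT read; cells pre-plated 5 hr, compound 40 hr at 37 °C, 1500 cells/well, complete medium. Normalized DMSO = 0, 100 uM tamoxifen = 100% inhibition; Hill-fit AC50.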

[6] = target: Mitogen-activated protein kinase 10 (Mus musculus) (UniProt Q61831); assay: JNK3 AlphaScreen Assay (AID 530; active = well fitted curve in either direction with a large enough effect, not every such curve was filed as active;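 also: kinase came from lysate of stimulated human HepG2 cells; signal reports phosphorylation of biotinylated GST-cJun 1-79 at Ser73 with 10 µM ATP; % is scaled to controls: 0 for no effect and ±100 for the full control effect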); conditions: JNK3 lysate, c-Jun phosphorylation; series mostly up to 57.1 µM
Method in brief: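 Phosphorylation of biotinylated GST-cJun(1-79) at Ser73 is measured by AlphaScreen proximity luminescence. Enzyme is JNK3 in HepG2 lysates activated with interleukin-1beta and tumor necrosis factor alpha; ATP is 10 uM final.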

[7] = Cell Viability - N2a (AID 540); conditions: N2a mouse neuroblastoma cell viability; activity change, negative = cytotoxicity: at 92.2 µM (top of the series); also: nearly all actives have a fitted effect of over 45% in size; also: potency is read from the fitted curve at half-maximal effect;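 as to activity change, negative = cytotoxicity: plate controls were DMSO alone for no effect and tamoxifen control for full effect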
Method in brief: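 CellTiter-Glo ATP luminescence, read 20 min after reagent at room temperature, reported viability following 40 h compound treatment at 37 °C. N2a mouse neuroblastoma cells seeded 1500/well; Hill equation gave AC50.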

[8] = Cell Viability - NIH 3T3 (AID 541); conditions: NIH 3T3 cell viability, qHTS; activity change, negative = cytotoxicity: at 92.2 µM (top of the series);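 also: plate controls were DMSO alone for no effect and tamoxifen positive control for full effect; nearly all actives have a fitted effect of over 25% in size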
Method in brief: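 Intracellular ATP (CellTiter-Glo luminescence, 20 min at room temperature) measured after 40 hr compound exposure at 37 °C of 1000 NIH 3T3 mouse fibroblasts/well in complete medium; AC50 derived by Hill-equation modelling of qHTS concentration-response curves.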

[9] = Cell Viability - HUV-EC-C (AID 542); conditions: HUV-EC-C endothelial cell viability, qHTS; series mostly up to 92.2 µM; also: nearly all actives have a fitted effect of over 35% in size; also: potency is read from the fitted curve at half-maximal effect; as to activity change, negative = cytotoxicity: % is scaled to controls: 0 for no effect and ±100 for the full control effect
Method in brief: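 CellTiter-Glo luminescence measured ATP loss in HUV-EC-C cells (1000/well) after 40 hr compound exposure at 37 °C, in complete culture medium. Concentration-response data were Hill-fitted to give AC50.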

[10] = Cell Viability - H-4-II-E (AID 543); conditions: H-4-II-E rat hepatoma viability; series mostly up to 92.2 µM; also: nearly all actives have a fitted effect of over 35% in size; also: potency is read from the fitted curve at half-maximal effect
Method in brief: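 CellTiter-Glo luminescence (intracellular ATP) measured after 40 h compound exposure at 37 °C in H-4-II-E rat hepatoma cells seeded at 1500/well. Values are AC50s fitted with the standard Hill equation.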

[11] = Cell Viability - SH-SY5Y (AID 544); conditions: SH-SY5Y neuroblastoma cell viability; viability change, negative = cytotoxic: at 92.2 µM (top of the series); also: nearly all actives have a fitted effect of over 55% in size; also: potency is read from the fitted curve at half-maximal effect
Method in brief: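 Cytotoxicity measured via ATP-dependent luciferase luminescence (CellTiter-Glo) following 40 h, 37 °C exposure of 1500 SH-SY5Y cells per well. Concentration-response data were fitted with the standard Hill equation to give AC50.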

[12] = Cell Viability - Renal Proximal Tubule (AID 545); conditions: renal proximal tubule cells viability, primary cells of rat origin; series mostly up to 91.7 µM; also: nearly all actives have a fitted effect of over 40% in size; also: potency is read from the fitted curve at half-maximal effect
Method in brief: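 Rat kidney proximal tubule cells, freshly isolated; 1000 cells/well, 5 hr settle, compound 40 hr 37 °C. CellTiter-Glo 20 min RT, luminescence read. AC50 by standard Hill fit.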

[13] = Cell Viability - Mesenchymal (AID 546); conditions: mesenchymal cells viability, qHTS; series mostly up to 91.7 µM;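 also: cells exposed to compound for 40 hours before reading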; also: potency is read from the fitted curve at half-maximal effect
Method in brief: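 In this qHTS cytotoxicity format, glomerulus-derived human mesenchymal kidney cells received compound for 40 hr, then luciferase-based ATP quantitation. Concentration-response data were fitted with the Hill equation.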

[14] = Cellular Toxicity (caspase-3) HepG2 (AID 654); conditions: HepG2 caspase-3 activation, luminescence; series mostly up to 92.2 µM; also: potency is read from the fitted curve at half-maximal effect;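 as to caspase-3 activation: cells exposed to compound for 16 hours before reading; 0% = DMSO alone and 100% = caspase signal from 100 µM tamoxifen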
Method in brief: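 Caspase 3/7 activation is measured as a luminescence increase (aminoluciferin substrate) after 16 h compound exposure of human hepatocarcinoma HepG2 cells. AC50 values are Hill fits, scaled between DMSO baseline and 100 uM tamoxifen stimulation.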

[15] = Cellular Toxicity (caspase-3) Jurkat (AID 655); conditions: Jurkat caspase-3 activation, luminescence; caspase-3 activation: at 92.2 µM (top of the series), DMSO = 0%, tamoxifen = 100%;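 also: cells exposed to compound for 16 h at 37 °C before reading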
Method in brief: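 Luminescent caspase-3/7 readout (aminoluciferin substrate cleavage) in human T-cell leukemia Jurkat cells after 16 hr compound exposure. Concentration-response normalized to DMSO and 100 uM tamoxifen; AC50 by standard Hill equation.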

[16] = Cellular Toxicity (caspase-3) HUV-EC-C (AID 656); conditions: HUV-EC-C cells, caspase-3 activation (apoptosis), vehicle = 0, 100 µM tamoxifen = 100%; series mostly up to 92.2 µM
Method in brief: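 Luminescent caspase-3/7 activation (aminoluciferin substrate cleavage) in HUV-EC-C cells after 16 hr compound exposure, 37°C. Signal normalized to DMSO basal and 100 uM tamoxifen as 100%; AC50 from concentration-response fitted with the Hill equation.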

[17] = Cellular Toxicity (caspase-3) SHSY5Y (AID 657); conditions: SH-SY5Y caspase-3 activation, DMSO zero, 10 µM staurosporine = 100%; series mostly up to 91.7 µM;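 also: cells exposed to compound for 16 hours at 37 °C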
Method in brief: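 Luminescent caspase-3/7 readout (aminoluciferin release) in SH-SY5Y cells after 16 h compound exposure in complete medium. Activity scaled between DMSO basal and 10 uM staurosporine as 100%; concentration-response fitted to Hill equation for AC50.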

[18] = Cellular Toxicity (caspase-3) BJ (AID 658); conditions: BJ fibroblasts, luminescence, normalized: DMSO 0%, staurosporine 100%; series mostly up to 91.7 µM;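 also: cells exposed to compound for 16 hours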
Method in brief: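 Plated BJ cells (1000/well) rested 5 hr, received compound for 16 hr at 37 °C, then Caspase-Glo 3/7 reagent for 1 hr at room temperature before luminescence reading.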

[19] = Cellular Toxicity (caspase-3) MRC-5 (AID 659); conditions: MRC-5 cells, luminescence, normalized: DMSO 0%, 10 µM staurosporine 100%; series mostly up to 91.7 µM;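 also: cells exposed to compound for 16 h at 37 °C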
Method in brief: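 Apoptosis readout in MRC-5 cells: luciferase light generated after caspase 3/7 cleaves a peptide-aminoluciferin substrate, measured post 16 hr compound incubation at 37 °C.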

c1ccc2c(c1)ccc1ncccc12
inactive: Potency [1] > 92 µM | Potency [2] > 92 µM | Potency [3] > 92 µM | Potency [4] > 92 µM | Potency [5] > 92 µM | outcome [6] | activity change, negative = cytotoxicity [7] -0.126% | Potency [8] | Potency [9] | Potency [10] | Potency [11] | Potency [12] | Potency [13] | Potency [14] | caspase-3 activation [15] 3.47% | outcome [16] | outcome [17] | outcome [18] | outcome [19]

Cc1ccc(C)o1
inactive: Potency [1] > 92 µM | Potency [2] > 92 µM | Potency [3] > 92 µM | Potency [4] > 92 µM | Potency [5] > 92 µM | outcome [6] | activity change, negative = cytotoxicity [7] -9.8% | Potency [8] | Potency [9] | Potency [10] | Potency [11] | Potency [12] | Potency [13] | Potency [14] | caspase-3 activation [15] 1.7% | outcome [16] | outcome [17] | outcome [18] | outcome [19]

CCOc1ccc(NC(C)=O)cc1N
inactive: Potency [1] > 92 µM | Potency [2] > 92 µM | Potency [3] > 92 µM | Potency [4] > 92 µM | Potency [5] > 92 µM | outcome [6] | activity change, negative = cytotoxicity [7] -12.5% | Potency [8] | Potency [9] | Potency [10] | Potency [11] | Potency [12] | Potency [13] | Potency [14] | caspase-3 activation [15] 0.0364% | outcome [16] | outcome [17] | outcome [18] | outcome [19]

CCCCCCCCC
inactive: Potency [2] > 92 µM | Potency [3] > 92 µM | Potency [4] > 92 µM | Potency [5] > 92 µM | outcome [6] | activity change, negative = cytotoxicity [7] -3.11% | Potency [8] | Potency [9] | Potency [10] | Potency [11] | Potency [12] | Potency [13] | Potency [14] | caspase-3 activation [15] 0.991% | outcome [16] | outcome [17] | outcome [18] | outcome [19]

Cc1ccccc1C=O
inactive: Potency [1] > 92 µM | Potency [2] > 92 µM | Potency [3] > 92 µM | Potency [4] > 92 µM | outcome [6] | activity change, negative = cytotoxicity [7] 2.15% | Potency [8] | Potency [9] | Potency [10] | Potency [11] | Potency [12] | Potency [13] | Potency [14] | caspase-3 activation [15] 0.742% | outcome [16] | outcome [17] | outcome [18] | outcome [19]

CCOc1ccccc1N
inactive: Potency [1] > 92 µM | Potency [2] > 92 µM | Potency [3] > 92 µM | Potency [4] > 92 µM | Potency [5] > 92 µM | outcome [6] | activity change, negative = cytotoxicity [7] 1.87% | Potency [8] | Potency [9] | Potency [10] | Potency [11] | Potency [12] | Potency [13] | Potency [14] | caspase-3 activation [15] 0.926% | outcome [16] | outcome [17] | outcome [18] | outcome [19]

Cc1ccc2nc(-c3ccc(N)cc3)sc2c1S(=O)(=O)O
inactive: Potency [2] > 92 µM | Potency [3] > 92 µM | Potency [4] > 92 µM | Potency [5] > 92 µM | outcome [6] | activity change, negative = cytotoxicity [7] 3.3% | Potency [9] | Potency [10] | Potency [11] | Potency [12] | Potency [13] | Potency [14] | caspase-3 activation [15] -10.6% | outcome [16] | outcome [17] | outcome [18] | outcome [19]

COc1ccc(N=[N+]([O-])c2ccc(OC)cc2)cc1
inactive: Potency [1] > 92 µM | Potency [2] > 92 µM | Potency [3] > 92 µM | Potency [4] > 92 µM | Potency [5] > 92 µM | outcome [6] | activity change, negative = cytotoxicity [7] -19% | Potency [8] | Potency [9] | Potency [11] | Potency [12] | Potency [13] | Potency [14] | caspase-3 activation [15] -8.89% | outcome [16] | outcome [17] | outcome [18] | outcome [19]

COc1ccccc1[N+](=O)[O-]
inactive: Potency [1] > 92 µM | Potency [2] > 92 µM | Potency [3] > 92 µM | Potency [5] > 92 µM | outcome [6] | activity change, negative = cytotoxicity [7] -25.3% | Potency [8] | Potency [9] | Potency [10] | Potency [11] | Potency [12] | Potency [13] | Potency [14] | caspase-3 activation [15] 10.8% | outcome [16] | outcome [17] | outcome [18] | outcome [19]

O=[N+]([O-])c1ccc(CCO)cc1
inactive: Potency [1] > 92 µM | Potency [2] > 92 µM | Potency [3] > 92 µM | Potency [4] > 92 µM | Potency [5] > 92 µM | outcome [6] | activity change, negative = cytotoxicity [7] -10.2% | Potency [9] | Potency [10] | Potency [11] | Potency [13] | Potency [14] | caspase-3 activation [15] -1.91% | outcome [16] | outcome [17] | outcome [18] | outcome [19]

Nc1cc(Cl)c([N+](=O)[O-])cc1O
inactive: Potency [1] > 92 µM | Potency [2] > 92 µM | Potency [3] > 92 µM | Potency [4] > 92 µM | Potency [5] > 92 µM | Potency [9] | Potency [10] | Potency [11] | Potency [12] | Potency [13] | Potency [14] | outcome [17] | outcome [18] | outcome [19]
active: activity change, negative = cytotoxicity [7] -99.1%

FC(F)(F)c1cccc(Cl)c1
inactive: Potency [1] > 92 µM | Potency [2] > 92 µM | Potency [3] > 92 µM | Potency [5] > 92 µM | outcome [6] | activity change, negative = cytotoxicity [7] -8.83% | Potency [8] | Potency [9] | Potency [10] | Potency [11] | Potency [12] | Potency [13] | Potency [14] | caspase-3 activation [15] -0.146% | outcome [16] | outcome [17] | outcome [18] | outcome [19]

CC1=C(/C=C/C(C)=C/C=C/C(C)=C\C=O)C(C)(C)CCC1
active: Potency [1] 22.2 µM | Potency [2] 51.9 µM | Potency [3] 66.1 µM | Potency [4] 39.8 µM | Potency [5] 31.7 µM | Potency [7] 25.1 µM | activity change, negative = cytotoxicity [8] -120% | Potency [9] 31.6 µM | Potency [10] 12.6 µM | Potency [11] 20 µM | Potency [12] 12.6 µM | Potency [13] 12.6 µM | Potency [14] 63.1 µM
inactive: outcome [6] | outcome [18]
